Source: PubChem BioAssay AID493212 (National Center for Advancing Translational Sciences (NCATS), 2011)
Some of the results follow. Inconclusive results are not listed. Calls of active or inactive are those of the source. Calls follow the shape of the dose curve; as a rule, active = well fitted inhibition curve with a large enough effect; inconclusive = small, poorly fitted or top-dose-only effect; inactive = no such curve, though single readings can be large or run the other way.

The compounds below were run against Lysine-specific demethylase 4E (Homo sapiens) (UniProt B2RXH2) (assay: Inhibitors of Human Jumonji Domain Containing 2E (JMJD2E): 8HQs - Round 1). Conditions: FDH-coupled NADH fluorescence (FDH is formaldehyde dehydrogenase).
Chain of Lysine-specific demethylase 4E (Homo sapiens) (B2RXH2 1-337 limits assumed): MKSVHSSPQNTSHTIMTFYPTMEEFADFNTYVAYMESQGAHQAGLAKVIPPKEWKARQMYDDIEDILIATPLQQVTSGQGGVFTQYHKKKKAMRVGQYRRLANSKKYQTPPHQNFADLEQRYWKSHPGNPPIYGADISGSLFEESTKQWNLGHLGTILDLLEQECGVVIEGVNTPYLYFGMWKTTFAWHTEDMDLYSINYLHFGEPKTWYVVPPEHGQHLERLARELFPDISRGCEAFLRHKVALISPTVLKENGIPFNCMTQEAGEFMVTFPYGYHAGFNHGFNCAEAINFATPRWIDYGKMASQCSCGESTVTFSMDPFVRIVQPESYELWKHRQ
From the text: The fine interplay among methylation states of several lysine residues on the tails of histone proteins is a major determinant of the transcriptional state of the associated DNA coding regions and is commonly referred to as the histone code. Histone lysine demethylases catalyze the removal of methyl groups from methylated lysine sidechains on histones H3 and H4, thus antagonizing the reactions catalyzed by histone lysine methyltransferases. […] In search for novel inhibitors of JMJD2E demethylase, a member of the largest set of histone demethylases belonging to the Fe(II) and 2-oxoglutarate oxygenase (2OG) superfamily, we performed a quantitative high-throughput screen (Inglese 2006) by using an assay which utilizes a trimethylated peptide substrate corresponding to a fragment of histone H3 (sequence ARKme3STGGK) with detection of the formaldehyde co-product in real time by a formaldehyde dehydrogenase (FDH) coupled reaction. FDH catalyzes oxidation of formaldehyde to formic acid with the concomitant reduction of the non-fluorescent beta-nicotinamide adenine dinucleotide hydrate (NAD+) cofactor to the fluorescent NADH co-product. This assay is a following of SAR around 8-hydroxyquinoline-based inhibitors of JMJD2E. References: Inglese, J., Auld, D., Jadhav, A., Johnson, R., Simeonov, A., Yasgar, A., Zheng, W. and Austin, C. Proc Natl Acad Sci USA 2006, 103, 11473-11478. N. R. Rose, S. S. Ng, J. Mecinovic, B. M. Lienard, S. H. Bello, Z. Sun, M. A. McDonough, U. Oppermann and C. J. Schofield, J Med Chem, 2008, 51, 7053-7056. Sakurai, M., Rose, N., Schultz, L., Quinn, A., Jadhav, A., Ng, S., Oppermann, U., Schofield, C.J. and Simeonov, A. Mol BioSystems 2009, in press. S. Michael, D. Auld, C. Klumpp, A. Jadhav, W. Zheng, N. Thorne, C. Austin, J. Inglese and A. Simeonov, Assay Drug Dev Technol, 2008, 6, 637-657. Assay Provider: Structural Genomics Consortium [SGC] Screening Center PI: Austin, C.P. Screening Center: NIH Chemical Genomics Center [NCGC]
Reagents and Controls: Ferrous ammonium sulfate, (+)-sodium L-ascorbate, beta-nicotinamide adenine dinucleotide hydrate (NAD+), Tween-20, formaldehyde dehydrogenase from P. putida (FDH), and disodium 2-oxoglutarate were from Sigma (St. Louis, MO). Black solid-bottom 384-well or 1,536-well assay plates were from Greiner Bio-One (Monroe, NC). Enzyme was supplied by Prof. Udo Oppermann, SGC-Oxford. The catalytic domain of human JMJD2E (residues 1-337) was produced as an N-terminally His6-tagged protein in E. coli, and purified by Ni-affinity chromatography and size-exclusion chromatography, and stored in HEPES 50 mM/ NaCl 500 mM pH 7.5, as reported in Rose 2008. The trimethylated histone peptide substrate ARK(me3)STGGK was synthesized and HPLC-purified by the Tufts University Core Facility (Boston, MA). Substrate solution (Sakurai 2009) contained 50 uM ARK(me3)STGGK, 0.00025 U/uL FDH, 50 uM 2-oxoglutarate, 250 uM NAD+, 1 mM ascorbate, and 10 uM ferrous ammonium sulfate. Controls and plate map: Buffer (150 mM HEPES pH 7.5 containing 0.01% Tween-20) in columns 3 and 4 as negative control (no enzyme) and 100 nM JMJD2E final concentration in columns 1,2, and 5-48. […] The plate was transferred to ViewLux imager where an initial reading using standard UV optics (Ex 340 nm, Em 450 nm) was obtained. The plate was then removed from the reader, incubated for 30 minutes at room temperature, and returned to the reader for a second fluorescence reading. […]
With `Nc1ccc(Nc2cc(O)c3ncccc3c2)cc1` the Potency was 32.4 µM (active).
`CC(=O)NC(c1cccs1)c1cc(Cl)c2cccnc2c1O` (stereo not given) was tested, and the Potency was 12.9 µM (active).
For `Oc1c(CN2CCCC2)cc(COCc2ccccc2)c2cccnc12`, the Potency was 5.01 µM (active).
For `Oc1ccc(/C=C/c2c(F)cccc2F)c2cccnc12`, the Potency was 8.91 µM (active).
`Oc1cccc2cc(-c3ccncc3)cnc12` was tested, and the Potency was 18.2 µM (active).
